About 3,300 (8.5%) of roughly 39,000 compounds were called active. The entries come from a sample that favours actives as a whole.
Tested on: HepG2
Assay: cytotoxicity call (relative viability < 0.9)
Details: 10 µM

SMILES	cytotoxicity call
C[C@@H]1CN([C@@H](C)CO)S(=O)(=O)c2ccc(-c3ccc(F)cc3)cc2O[C@H]1CN(C)C(=O)C1CCOCC1	inactive
COc1ccc2cc1Oc1ccc(cc1)CC1c3c(cc4c(c3Oc3cc5c(cc3OC)CCN(C)C5C2)OCO4)CCN1C (stereo not given)	active
C[C@H]1CN([C@@H](C)CO)C(=O)c2ccccc2-c2ccccc2CO[C@@H]1CN(C)Cc1ccccc1C(F)(F)F	inactive
CC(C)C[C@@](O)(CC(=O)O)C(=O)O	inactive
C[C@@H]1CN([C@@H](C)CO)S(=O)(=O)c2ccc(-c3ccc(C(=O)N(C)C)cc3)cc2O[C@H]1CN(C)C(=O)C1CCOCC1	inactive
C[C@H](CO)N1C[C@H](C)[C@H](CN(C)Cc2ccc(C(=O)Nc3ccccc3N)cc2)Oc2ccc(NC(=O)C3CCCCC3)cc2CC1=O	inactive
Cc1ccc(S(=O)(=O)N(C)C[C@H]2OCCCC[C@H](C)Oc3ccc(NC(=O)Nc4ccc(C(F)(F)F)cc4)cc3C(=O)N([C@H](C)CO)C[C@@H]2C)cc1	inactive
C[C@@H]1CN([C@H](C)CO)C(=O)c2cc(NS(=O)(=O)c3ccc(F)cc3)ccc2O[C@@H]1CN(C)S(=O)(=O)c1ccccc1	inactive
CN1C(=O)c2cc(NC(=O)Cc3cccs3)ccc2OC[C@H]2O[C@@H](CC(=O)NCCc3ccncc3)CC[C@H]21	inactive
CO[C@H]1CN(C)C(=O)c2cc(NC(=O)C3CC3)ccc2OC[C@H](C)N(C(=O)CN2CCOCC2)C[C@H]1C	inactive
Cc1ccc(S(=O)(=O)N(C)C[C@@H]2Oc3cc(C#Cc4ccncc4)ccc3S(=O)(=O)N([C@H](C)CO)C[C@@H]2C)cc1	active
C[C@@H]1CN([C@H](C)CO)C(=O)Cc2cc(NC(=O)Cc3cn(C)c4ccccc34)ccc2O[C@H]1CN(C)Cc1ccc(C(F)(F)F)cc1	inactive
C[C@@H]1CCCCO[C@H](CN(C)C(=O)Nc2ccccc2)[C@@H](C)CN([C@@H](C)CO)C(=O)c2cc(NS(=O)(=O)c3ccc(Cl)cc3)ccc2O1	active
CC(C)CC#Cc1ccc2c(c1)O[C@@H](CN(C)Cc1cncnc1)[C@@H](C)CN([C@H](C)CO)S2(=O)=O	inactive
C[C@H](O)C#Cc1ccc2c(c1)O[C@H](CN(C)C)[C@@H](C)CN([C@@H](C)CO)S2(=O)=O	inactive
Nc1nc2nc[nH]c2c(=O)[nH]1	inactive
OC[C@@H](O)[C@@H](O)[C@@H](O)/C=N/Nc1ccccc1	inactive
C[C@@H]1CCCCO[C@@H](CN(C)S(=O)(=O)c2ccc(Cl)cc2)[C@@H](C)CN([C@@H](C)CO)C(=O)c2cc(NC(=O)c3ccncc3)ccc2O1	inactive
C[C@H](CO)N1C[C@H](C)[C@H](CN(C)S(=O)(=O)c2cn(C)cn2)Oc2cc(C3=CCCCC3)ccc2S1(=O)=O	inactive
C[C@@H]1CCCCO[C@H](CN(C)Cc2ccc(C(F)(F)F)cc2)[C@H](C)CN([C@H](C)CO)C(=O)c2cc(NC(=O)CCC(F)(F)F)ccc2O1	inactive

SMILES	cytotoxicity call
COc1ccc(S(=O)(=O)N(C)C[C@@H]2Oc3ccc(NS(=O)(=O)c4ccc(C)cc4)cc3C(=O)N([C@H](C)CO)C[C@H]2C)cc1	inactive
Cc1ncc(NC(=O)c2cccc(C(F)(F)F)c2)cc1-c1cnc(OC2CCOCC2)c(N2CCOCC2)c1	inactive
C[C@@H]1CN([C@H](C)CO)C(=O)c2cccc(NS(=O)(=O)c3cn(C)cn3)c2O[C@H]1CN(C)S(=O)(=O)c1ccc(Cl)cc1	inactive
CC[C@@](C)(Nc1n[nH]c(=O)[nH]c1=O)C(=O)O	inactive
NS(=O)(=O)c1ccc(F)c([N+](=O)[O-])c1	inactive
C[C@@H]1CCCCO[C@@H](CN(C)C(=O)NC2CCCCC2)[C@H](C)CN([C@H](C)CO)C(=O)c2cc(NC(=O)Nc3cccc4ccccc34)ccc2O1	inactive
Cc1ccccc1S(=O)(=O)N1C[C@H](O)COC[C@H]2O[C@H](CC(=O)NCc3ccccc3Cl)CC[C@@H]21	inactive
COc1ccc(NC(=O)N(C)C[C@@H]2OCCCC[C@H](C)Oc3ccc(NC(=O)Nc4ccc5c(c4)OCO5)cc3C(=O)N([C@H](C)CO)C[C@@H]2C)cc1	inactive
C[C@H]1CN([C@@H](C)CO)C(=O)Cc2cc(NS(C)(=O)=O)ccc2O[C@@H]1CN(C)S(=O)(=O)c1cccs1	inactive
C[C@@H]1CN([C@H](C)CO)C(=O)c2cc(NC(=O)C3CCCCC3)ccc2O[C@@H](C)CCCCO[C@H]1CN(C)Cc1ccncc1	inactive
C[C@@H]1CN([C@H](C)CO)C(=O)c2cccc(NC(=O)Nc3ccc4c(c3)OCO4)c2O[C@H]1CN(C)C(=O)Nc1ccc(C(F)(F)F)cc1	inactive
C[C@@H]1CN([C@H](C)CO)C(=O)c2cc(NC(=O)Nc3ccc4c(c3)OCO4)ccc2O[C@@H](C)CCCCO[C@@H]1CN(C)Cc1ccc(C(F)(F)F)cc1	inactive
COc1ccc(CN(C)C[C@H]2Oc3c(NC(=O)Nc4ccc(C(F)(F)F)cc4)cccc3C(=O)N([C@@H](C)CO)C[C@H]2C)cc1	active
C[C@H](CO)N1C[C@H](C)[C@H](CN(C)Cc2ccc(Oc3ccccc3)cc2)Oc2ccc(NC(=O)Nc3ccc(C(F)(F)F)cc3)cc2C1=O	active
COc1ccc2c3c(n(c2c1)C)[C@H](CO)N(C[C@]13CCN(CC1)C(=O)c1cccnc1)C(=O)c1cccnc1	inactive
C[C@@H]1CN([C@@H](C)CO)C(=O)c2cc(NS(=O)(=O)c3ccccc3)ccc2O[C@@H]1CN(C)Cc1ccc(Oc2ccccc2)cc1	active
CC(C)NCC(O)COc1ccc(COCCOC(C)C)cc1.O=C(O)C=CC(=O)O (stereo not given)	inactive
C[C@@H]1CN([C@@H](C)CO)C(=O)c2cccc(NC(=O)Nc3ccc(F)cc3)c2O[C@H]1CN(C)Cc1ccc(Cl)c(Cl)c1	active
COc1cccc(S(=O)(=O)Nc2ccc3c(c2)[C@@H]2C[C@H](CC(=O)NCCc4ccccc4)O[C@@H](CO)[C@@H]2O3)c1	inactive
CCCc1nn(C)c2c(=O)[nH]c(-c3cc(S(=O)(=O)N4CCN(C)CC4)ccc3OCC)nc12.O=C(O)CC(O)(CC(=O)O)C(=O)O	active
